# Screens deposited in PubChem by National Center for Advancing Translational Sciences (NCATS).
# Sampled rows, rich in hits. Any-hit rate of the full collection: about 7.9%.
# HT1080 IDH1KD tx – HT-1080 IDH1 knockdown cell toxicity (counter line); Potency, µM (titrated, usually from 46.1 µM), for the others: at the highest dose activity, negative = toxicity, most hits filed as cytotoxic; HT-1080 IDH1 knockdown viability, ATP luminescence, 48 h; hit rate 2% among 360,000; AID 686971;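 further: 0% = DMSO wells and -100% = cell-free medium wells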
#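 IDH1KD HT-1080 cells, 750/well, RPMI + 5% FBS; compound pinned after 2 h settling; 48 h, 37 °C; CellTiter-Glo luminescence; % activity normalised to DMSO and no-cell wells; curves fitted, classed by r2 and efficacy.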
# KB-V1 MDR tox – KB-V1 MDR subline cytotoxicity. KB-V1 MDR cells viability, CellTiter-Glo, 72 h. Potency, µM (top dose mostly 46.1 µM), actives largely listed as cytotoxic. hit rate 3.4% among 400,000; further: on the % scale 0 is the no-effect control and ±100 the full control effect; nearly all actives have a fitted effect of over 60% in size
#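 Cytotoxicity toward P-gp-expressing KB-V1 cells was determined as loss of CellTiter-Glo luminescence after 72 h at 37 degrees C. Compounds were tested in quantitative HTS format across a concentration range, with curves fitted to normalized data.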
# SW480 rereplic – inducers of DNA re-replication in SW480 colon cancer cells | SW480 DNA re-replication, Hoechst DNA content imaging, 48 h | Potency, µM (doses to about 46.1 µM), for inactives: at the top dose re-replication activation, actives largely listed as activators | hit rate 1.8% among 340,000 | AID 624297; further: % of control where 0% means no effect; nearly all actives have a fitted effect of over 55% in size
#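 Per well, 250 cells were exposed to pinned compound for 48 hr. Nuclear DNA was visualised with Hoechst (40 min, 37 C) and total object intensity recorded by fluorescence scanning.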
# MCF10A rerep – DNA re-replication induction in MCF 10a cells; MCF 10A DNA re-replication, Hoechst nuclear intensity, 48 h; Potency, µM (top dose mostly 46.1 µM), for the others: at the top dose activity, positive = re-replication, usual class: activators; hit rate 2.9% among 350,000; further: % of control where 0% means no effect; nearly all actives have a fitted effect of over 50% in size
# KB-3-1 cytotox – kills parental KB-3-1 adenocarcinoma cells; Potency, µM (titrated, usually from 46.1 µM), most hits filed as cytotoxic; hit rate 1.4% among 400,000; KB-3-1 viability, CellTiter-Glo ATP luminescence, 72 h; AID 1347075; further: on the % scale 0 is the no-effect control and ±100 the full control effect; nearly all actives have a fitted effect of over 60% in size
#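 Cells are dispensed, compounds pinned in, plates held at 37 °C for 72 h, then CellTiter-Glo is added and luminescence read after 10 minutes. Cell line: parental KB-3-1 in phenol-red-free DMEM, 10% FBS.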
# HT1080-NT tox – kills 2HG-producing HT-1080-NT fibrosarcoma cells | HT-1080-NT fibrosarcoma viability, CellTiter-Glo ATP luminescence, 48 h | Potency, µM (doses to about 46.1 µM), for inactives: at the highest dose activity, negative = less viability, usual class: cytotoxic | hit rate 1.6% among 360,000 | AID 686970;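 further: NT is the 2HG producing partner of a matched IDH1 knockdown line; 0% = DMSO-treated cells and -100% = media-only wells without cells; nearly all actives have a fitted effect of over 55% in size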
#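 Compounds were tested in concentration-response format on HT-1080-NT cells for 48 hours at 37 degrees C. Cell viability came from CellTiter-Glo luminescence; curves were classified by r2, response magnitude and activity.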
# An asterisk follows results filed as active; i = inactive; u = inconclusive; x = no result shown; [ ] = dose if it differs, or a comment. The call rests on the fitted dose curve; in most records, active means well fitted curve in the direction sought with a large enough effect; inconclusive means small, poorly fitted or top-dose-only effect, or another doubt; inactive means no such curve, though single readings can be large; an effect the other way counts as inactive or inconclusive. Potency means the concentration at half of the fitted maximal effect.
SMILES,HT1080 IDH1KD tx,KB-V1 MDR tox,SW480 rereplic,MCF10A rerep,KB-3-1 cytotox,HT1080-NT tox
CN(CCC#N)c1ccc(C=C(C#N)c2ccc(Br)cc2)cc1,u,16µM*,x,x,i,-28%
COc1ccc(-n2c(-c3ccc(Cl)cc3)c[n+]3c2CCCCC3)cc1,u,i,-29%,-6%,i,u
COc1cccc(-c2sc3ccccc3c2-c2ccc(OCCN(C)C)cc2)c1,16µM*,u,-12%,28%,u,u
CCOC(=O)c1ccc(NC(=O)COc2ccccc2OC)cc1,22%,i,-1%,-3%,i,13%
N#CCCN(CCC#N)S(=O)(=O)c1ccc(C(=O)Nc2nc(-c3ccccc3)c(C(=O)c3ccccc3)s2)cc1,6%,i,-14%,u,i,0%
COc1ccc(O)c(C(=O)c2cnc3c(c2)c(C)nn3CCO)c1,8%,i,-15%,-4%,i,4%
O=C(CN(C(=O)c1ccc(Cl)cc1)C1CCCCC1)Nc1ccc(Cl)c([N+](=O)[O-])c1,u,15µM*,u,7%,i,u
CCCCCOC(=O)Cn1c(=O)c2c(nc(N3CCOCC3)n2C)n(C)c1=O,-2%,16µM*,-17%,20%,i,-1%
CCCNC(=O)c1ccc2c(c1)nc(C)n2-c1cccc(C)c1,25%,i,15%,5%,i,23%
CCOC(=O)[C@H]1[C@H]2COc3ccc(Cl)cc3[C@@H]2N2C(=O)c3cc(F)c(F)cc3NC(=O)[C@@]12C,u,u,7%,-5%,23µM*,-6%
CCOc1ccc(NS(=O)(=O)c2cc(OC)ccc2OC)cc1,u,u,0%,-4%,i,-2%
CN(C)c1ccc2c(c1)OC(N)=C(C#N)C2c1cccc(F)c1 (stereo unspecified),0.22µM*,u,u,4.1µM*,u,0.18µM*
CCOc1ccc(C(=O)OCC(=O)N(Cc2ccccc2)Cc2ccccc2)cc1OC,-9%,23µM*,-3%,-1%,i,-12%
COc1ccc(Nc2nc(N)c(C(=O)c3ccc(OC)cc3)s2)cc1,u,u,4.1µM*,u,1.3µM*,u
COc1ccc(-n2cc(C#N)c(=O)n(Cc3ccc(F)cc3)c2=O)cc1,u,u,13µM*,u,i,u
O=C(c1cc(-c2ccc(Cl)cc2)n(-c2cc(Cl)ccc2Cl)n1)N1CCOCC1,-2%,i,-6%,7%,i,-3%
Cc1cc(=O)n2c(C(=O)Nc3ccc(C(=O)OC(C)C)cc3)c(C(=O)Nc3ccccc3)sc2n1,-23%,i,-81%,16µM*,i,u
CCN1c2ccccc2-n2cccc2C12CCN(C(=O)Nc1ccccc1C(F)(F)F)CC2,x,i,x,x,i,x
O=C(NC1CCCC1)C1CCN(S(=O)(=O)N2CCCCC2)CC1,1%,i,-3%,1%,i,4%
Cc1ccc(OCCN2CCN(C(=O)CCC(=O)Nc3nnc(CC(C)C)s3)CC2)cc1,9.2µM*,8.2µM*,-1%,u,u,u
COc1cc(NC(=O)C2=C(C)Nc3nnnn3C2c2ccc(SC)cc2)c(OC)cc1Cl (stereo unspecified),x,u,x,x,i,x
Cc1cc(C)n(-c2nc3ccccc3nc2N2CCN(C(=O)c3ccc(Cl)cc3)CC2)n1,u,i,21µM*,1.8µM*,i,-26%
c1ccc2[nH]c(CSc3ncnc4c3oc3ccccc34)nc2c1,-4%,4.6µM*,6%,u,u,-10%
COc1ccc(/C=C/C(=O)NC(=S)Nc2ccc(S(=O)(=O)Nc3ccc(OC)nn3)cc2)cc1,0%,i,u,8%,u,5%
Cc1cc(CN(C)C(=O)CC2C(=O)NCCN2Cc2ccc(-c3ccccc3)cc2)on1 (stereo unspecified),-2%,i,-4%,3%,i,-16%
SMILES,HT1080 IDH1KD tx,KB-V1 MDR tox,SW480 rereplic,MCF10A rerep,KB-3-1 cytotox,HT1080-NT tox
O=c1[nH]c(=O)n(-c2ccccc2)c2c1C(C(F)(F)F)(C(F)(F)F)N=C(CCC1CCCCC1)N2,0%,5.2µM*,u,16µM*,i,-2%
COCCCn1c(C(=O)NCCN2CCOCC2)cc2c(=O)n3ccccc3nc21,-4%,i,-6%,14%,i,0%
O=c1[nH]c2ccccc2c(=O)c2ccccc12,-4%,i,x,x,i,-1%
CN(CC(=O)NCc1cccs1)S(=O)(=O)c1cccc2nsnc12,0%,21µM*,-1%,-2%,i,-1%
CN(C)/C=N/C(=S)Nc1ccc(Cl)cc1,-2%,i,-6%,0%,i,1%
O=C(CC(Nc1ccccc1)C(=O)O)c1ccccc1 (stereo unspecified),3%,i,14%,23%,i,13%
COc1ccc(CN2C(=O)c3ccccc3C2C(=O)NC2CCCC2)c(OC)c1 (stereo unspecified),-3%,3.7µM*,0%,3%,i,9%
CC(C)C1C(=O)N(Cc2cn(CCC3OCCO3)nn2)CCS(=O)(=O)N1Cc1ccc(-c2ccc(Cl)c(Cl)c2)cc1 (stereo unspecified),18µM*,i,x,x,u,u
Cc1cccc(NC(=S)NC2CCN(Cc3ccccc3)CC2)c1C,-3%,i,u,5%,i,-3%
CCSc1nnc(NC(=O)C(NC(=O)c2ccc(Cl)cc2)C(C)C)s1 (stereo unspecified),1%,12µM*,-2%,2%,i,1%
CCc1ccc(Nc2nc(N3CCOCC3)nc(N3CCOCC3)n2)cc1,3%,i,8.2µM*,19%,u,0%
Cc1cc(NS(=O)(=O)c2ccccc2)cc(Cl)c1O,-8%,16µM*,9%,2%,i,-10%
CCCCCCn1c(COc2ccccc2F)nnc1SCC(=O)N1c2ccccc2NC(=O)C1(C)C,u,u,u,21µM*,u,-2%[9.24 µM]
Cc1cc(C)n(-c2nnc3n2N=C(c2c[nH]c4ccccc24)CS3)n1,15µM*,u,u,u,7.3µM*,u
Cn1cccc1/C=C1/SC(=O)N(CC(=O)N2CCCC2)C1=O,12%,16µM*,1%,-3%,i,17%
C[C@@H]1CN([C@H](C)CO)S(=O)(=O)c2ccc(-c3cccc(C#N)c3)cc2O[C@H]1CN(C)C(=O)Nc1cc(F)ccc1F,-8%,i,x,x,i,1%
O=C(c1cccc(NS(=O)(=O)c2ccc(Br)cc2)c1)N1CCN(c2ccccc2O)CC1,-13%,i,1%,8%,i,-13%
COc1ccc(-c2ccc3oc(-c4ccsc4)cc(=O)c3c2)cn1,11%,i,2.9µM*,1%,i,-4%
COc1ccc2cc(Br)ccc2c1CC(=O)NC1CC(C)(C)NC(C)(C)C1,16µM*,u,u,10%,i,u
